Screening data (PubChem)
A selection: hits, their analogues and other compounds. The true share with any hit is near 7.9%.
HT1080 IDH1KD tx = kills HT-1080 cells with IDH1 knockdown; actives 2% (n = 360,000); HT-1080 IDH1 knockdown viability, ATP luminescence, 48 h; Potency, µM (doses to about 46.1 µM), inactives show at the highest dose activity, negative = toxicity, hits mostly cytotoxic;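 further: 0% = DMSO wells and -100% = cell-free medium wells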
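Knockdown cells (IDH1KD HT-1080) received compounds 2 h after plating at 750 cells/well and were kept 48 h at 37 °C in 5% FBS RPMI. A CellTiter-Glo luminescence read gave % activity for curve fitting.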
MCF10A rereplic = inducers of DNA re-replication in MCF 10A breast cells. AID 624296. Potency, µM (series often up to 46.1 µM), for inactives: at the top dose activity, positive = re-replication, actives largely listed as activators. actives 2.9% (n = 350,000). MCF 10A DNA re-replication, Hoechst nuclear intensity, 48 h; further: % of control where 0% means no effect; nearly all actives have a fitted effect of over 50% in size
HT1080NT lethal = kills 2HG-producing HT-1080-NT fibrosarcoma cells; AID 686970; Potency, µM (top dose mostly 46.1 µM), for the others: top-dose activity, negative = less viability, actives largely listed as cytotoxic; actives 1.6% (n = 360,000); HT-1080-NT fibrosarcoma viability, CellTiter-Glo ATP luminescence, 48 h;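 further: NT is the 2HG producing partner of a matched IDH1 knockdown line; 0% = DMSO-treated cells and -100% = media-only wells without cells; nearly all actives have a fitted effect of over 55% in size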
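HT-1080-NT; 750 cells/well; 5% FBS RPMI; 48 h compound, 37 degrees C; CellTiter-Glo luminescence; curve fitting and curve-class assignment.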
SW480 rereplic = inducers of DNA re-replication in SW480 colon cancer cells | SW480 DNA re-replication, Hoechst DNA content imaging, 48 h | Potency, µM (series often up to 46.1 µM), for inactives: at the highest dose re-replication activation, usual class: activators | actives 1.8% (n = 340,000) | AID 624297; further: % of control where 0% means no effect; nearly all actives have a fitted effect of over 55% in size
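Compounds, transferred as 23 nL by pin tool, were incubated with cells for 48 hr; DNA content per nucleus was then quantified by Hoechst staining and fluorescence plate imaging.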
KB-3-1 cytotox = kills parental KB-3-1 adenocarcinoma cells; actives 1.4% (n = 400,000); KB-3-1 viability, CellTiter-Glo ATP luminescence, 72 h; Potency, µM (titrated, usually from 46.1 µM), usual class: cytotoxic; AID 1347075; further: on the % scale 0 is the no-effect control and ±100 the full control effect; nearly all actives have a fitted effect of over 60% in size
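Cytotoxicity in the drug-sensitive parental line KB-3-1 was scored as loss of CellTiter-Glo luminescence following 72 h incubation with compound. Values come from curve fitting of normalized concentration-response data.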
KB-V1 cytotox = KB-V1 MDR subline cytotoxicity | Potency, µM (series often up to 46.1 µM), hits mostly cytotoxic | AID 1347076 | KB-V1 MDR cells viability, CellTiter-Glo, 72 h | actives 3.4% (n = 400,000); further: on the % scale 0 is the no-effect control and ±100 the full control effect; nearly all actives have a fitted effect of over 60% in size
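KB-V1 MDR subline cells in DMEM (phenol-red free, 10% FBS) exposed to compounds in qHTS concentration series for 72 h at 37 degrees C. Viability read by CellTiter-Glo luminescence; concentration-effect curves fitted after normalization and correction.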
The depositor's hits bear a star; [ ] = remark or other dose. The call rests on the fitted dose curve; in most records, active means well fitted curve in the direction sought with a large enough effect; inconclusive means small, poorly fitted or top-dose-only effect, or another doubt; inactive means no such curve, though single readings can be large; an effect the other way counts as inactive or inconclusive. Potency means the concentration at half of the fitted maximal effect.

Results for CCOc1ccc(OCc2ccc(C(=O)NCc3ccncc3)o2)cc1 ?
HT1080 IDH1KD tx: 3.1%; MCF10A rereplic: 18.4µM*; HT1080NT lethal: -15.4%; SW480 rereplic: -1.9%; KB-3-1 cytotox: inactive; KB-V1 cytotox: inconclusive

How did CC(=O)c1cccc(NC(=O)CN2C(=O)CCc3cc(S(=O)(=O)N4CCCCC4)ccc32)c1 do in these assays?
KB-3-1 cytotox: inconclusive; KB-V1 cytotox: inactive

How did c1ccc(CSc2nnc(-c3ccco3)o2)cc1 do in these assays?
HT1080 IDH1KD tx: 14.6%; MCF10A rereplic: 23.1%; HT1080NT lethal: 19.7%; SW480 rereplic: 11.6%; KB-3-1 cytotox: inactive; KB-V1 cytotox: inactive

How did Cc1ccc2nc(C)c(C(=O)NN=C3CCN(C)CC3)n2c1 do in these assays?
HT1080 IDH1KD tx: 5.17µM*; MCF10A rereplic: inconclusive; HT1080NT lethal: 5.17µM*; SW480 rereplic: 20.6µM*; KB-3-1 cytotox: inactive; KB-V1 cytotox: inactive

Results for Cc1cc(C)c2nc(-c3ccccn3)cc(C(=O)NCCc3ccc(S(N)(=O)=O)cc3)c2c1 ?
HT1080 IDH1KD tx: inconclusive; MCF10A rereplic: inconclusive; HT1080NT lethal: -18.7%; SW480 rereplic: inconclusive; KB-3-1 cytotox: inactive; KB-V1 cytotox: inactive

What do the screens show for `COc1cc2c(C(=O)NCc3ccc4c(c3)OCO4)cn(CC(C)C)c(=O)c2cc1OC`?
HT1080 IDH1KD tx: -8.6%; MCF10A rereplic: 14.6µM*; HT1080NT lethal: -4.6%; SW480 rereplic: -2.0%; KB-3-1 cytotox: inactive; KB-V1 cytotox: inactive

What do the screens show for `CCCN1CCN(c2nnc(-n3cccc3C(=O)Nc3cc(Cl)ccc3C)s2)CC1`?
KB-3-1 cytotox: inactive; KB-V1 cytotox: inactive

How did CCc1nc(SCC(=O)Nc2ccc(NC(C)=O)cc2)n[nH]1 do in these assays?
KB-3-1 cytotox: inactive; KB-V1 cytotox: inactive

How did CSCC[C@H](NC(=O)c1cccc([N+](=O)[O-])c1C)c1nc2ccccc2[nH]1 do in these assays?
HT1080 IDH1KD tx: 0.9%; MCF10A rereplic: 3.3%; HT1080NT lethal: -9.1%; SW480 rereplic: 12.5%; KB-3-1 cytotox: inactive; KB-V1 cytotox: 16.4µM*

How did CCOC(=O)c1cccc(NC(=O)C2(S(=O)(=O)c3ccc(Cl)cc3)CC2)c1 do in these assays?
HT1080 IDH1KD tx: -7.2%; MCF10A rereplic: -6.2%; HT1080NT lethal: -4.8%; SW480 rereplic: 3.9%; KB-3-1 cytotox: inactive; KB-V1 cytotox: inactive

What do the screens show for `Cc1ccc2[nH]c(=O)c(CN(c3cccc(C)c3C)S(=O)(=O)c3ccccc3)cc2c1`?
HT1080 IDH1KD tx: inconclusive; MCF10A rereplic: inconclusive; HT1080NT lethal: 22.4%; SW480 rereplic: 21.5%; KB-3-1 cytotox: 6.51µM*; KB-V1 cytotox: inconclusive

What do the screens show for `Cc1nc([N+](=O)[O-])c(Sc2nc3ccc([N+](=O)[O-])cc3[nH]2)n1Cc1ccccc1`?
HT1080 IDH1KD tx: -9.5%; MCF10A rereplic: 18.4µM*; HT1080NT lethal: -13.7%; SW480 rereplic: inconclusive; KB-3-1 cytotox: inactive; KB-V1 cytotox: inactive

How did CCCCN(CC(O)COc1cccc(C)c1)CC(O)COc1cccc(C)c1 (stereo unspecified) do in these assays?
HT1080 IDH1KD tx: 18.4µM*; MCF10A rereplic: inconclusive; HT1080NT lethal: 20.6µM*; SW480 rereplic: inconclusive; KB-3-1 cytotox: inconclusive; KB-V1 cytotox: inconclusive

Results for O=C(Nc1ccccc1Cl)c1cc(C2CCCCN2S(=O)(=O)c2ccc(F)cc2F)on1 (stereo unspecified) ?
HT1080 IDH1KD tx: -27.9%; HT1080NT lethal: 1.2%; KB-3-1 cytotox: inconclusive; KB-V1 cytotox: inactive

How did NS(=O)(=O)c1ccc(NC(=O)c2ccc(S(=O)(=O)N3CCc4ccccc43)cc2)cc1 do in these assays?
HT1080 IDH1KD tx: -22.2%; MCF10A rereplic: 9.4%; HT1080NT lethal: -14.8%; SW480 rereplic: 0.8%; KB-3-1 cytotox: inactive; KB-V1 cytotox: inconclusive

What do the screens show for `COc1ccc(C2CC(c3cccs3)=NN2C(=O)CSc2nncn2C)cc1OC` (stereo unspecified)?
HT1080 IDH1KD tx: 1.6%; MCF10A rereplic: 4.61µM*; HT1080NT lethal: 8.8%; SW480 rereplic: -6.8%; KB-3-1 cytotox: inactive; KB-V1 cytotox: inconclusive

How did Cc1ccc(-c2csc3nc[nH]c(=S)c23)cc1C do in these assays?
HT1080 IDH1KD tx: 20.6µM*; MCF10A rereplic: inconclusive; HT1080NT lethal: inconclusive; SW480 rereplic: inconclusive; KB-3-1 cytotox: inconclusive; KB-V1 cytotox: 13µM*

How did CCCCCCCCCn1ccc(=N)cc1 do in these assays?
HT1080 IDH1KD tx: 14.6µM*; MCF10A rereplic: 23.9%; HT1080NT lethal: inconclusive; SW480 rereplic: 2.1%; KB-3-1 cytotox: 0.517µM*; KB-V1 cytotox: 16.4µM*

What do the screens show for `O=C(O)c1ccc2c(c1)C(=O)N(c1ccc([N+](=O)[O-])cn1)C2=O`?
HT1080 IDH1KD tx: 6.3%; MCF10A rereplic: 0.0%; HT1080NT lethal: 4.5%; SW480 rereplic: -5.4%; KB-3-1 cytotox: inactive; KB-V1 cytotox: inactive

What do the screens show for `CCCCn1nnnc1C(C1CC1)N1CCN(C/C=C/c2ccccc2)CC1` (stereo unspecified)?
HT1080 IDH1KD tx: -19.3%; HT1080NT lethal: -9.9%; KB-3-1 cytotox: inactive; KB-V1 cytotox: inactive

How did CN(C)CCCN(C(=O)c1cc2cc([N+](=O)[O-])ccc2s1)c1nc2cc3c(cc2s1)OCCO3 do in these assays?
HT1080 IDH1KD tx: inconclusive; MCF10A rereplic: inconclusive; HT1080NT lethal: inconclusive; SW480 rereplic: 10.3µM*; KB-3-1 cytotox: inconclusive; KB-V1 cytotox: 18.4µM*

What do the screens show for `COCc1ccc(-c2c(-c3ccc(OC)cc3)oc(=O)c3cc(OC)c(OC)cc23)cc1`?
HT1080 IDH1KD tx: -14.7%; MCF10A rereplic: 2.59µM*; HT1080NT lethal: -9.8%; SW480 rereplic: 16.1%; KB-3-1 cytotox: inactive; KB-V1 cytotox: inactive

Results for CCOc1ccccc1/C=N/NC(=O)c1c(C)nc2ccc(Br)cn12 ?
HT1080 IDH1KD tx: -5.8%; MCF10A rereplic: -7.0%; HT1080NT lethal: 0.3%; SW480 rereplic: -1.0%; KB-3-1 cytotox: inactive; KB-V1 cytotox: inactive

What do the screens show for `COc1cc(O)c(NC(C)=O)c2nonc12`?
HT1080 IDH1KD tx: -2.0%[9.24 µM]; MCF10A rereplic: -2.7%; HT1080NT lethal: -0.4%; SW480 rereplic: -8.6%; KB-3-1 cytotox: inactive; KB-V1 cytotox: inactive

What do the screens show for `COc1cc(-c2noc(C)c2C#CCCN2C(=O)c3ccccc3C2=O)cc(OC)c1OC`?
KB-3-1 cytotox: inactive; KB-V1 cytotox: inactive

Results for CCCOc1cccc(C(=O)Nc2cc(-c3ccccc3)no2)c1 ?
KB-3-1 cytotox: inactive; KB-V1 cytotox: inactive

Results for CCOC(=O)[C@]12CCCC=C1N(Cc1cccc3ccccc13)C(=O)[C@H](CC(=O)NCc1cccc3ccccc13)C2 ?
HT1080 IDH1KD tx: -28.1%; HT1080NT lethal: -10.4%; KB-3-1 cytotox: inactive; KB-V1 cytotox: inconclusive
